In PubChem BioAssay AID556 (SRMLSC, 2006) one finds inhibition and outcome data, which are given here for 100 compounds.

The subject of the test is diphosphomevalonate decarboxylase (Streptococcus pneumoniae D39). In words: diphosphomevalonate decarboxylase activity blockers – biochemical, PK/LDH-coupled NADH fluorescence, primary screen (AID 556).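 As to inhibition: kinetic rate of NADH fluorescence loss reporting ADP formed by the decarboxylase; 0% = full reaction rate with carrier and 100% = no-substrate background rate.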 The note with it: purified DPM-DC, at 10 µM.
Setting [1] is: stronger effect = higher value unless noted.
Where [2] appears, read: measured here: pilot screen trials, stronger effect = higher value.

Among all 65,000 compounds or so, about 320 (0.49%) were called active.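 The calls were made as follows: active = the 320 compounds with the highest percent inhibition in the single-dose primary screen, excluding strongly autofluorescent ones (cut at about 32% in these data); inactive = the rest, inconclusive results apart.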 Only a selection was taken, and actives are over-represented in it overall.

On to `C=CCNC(=O)c1ccc(C)c(Br)c1`, for which the inhibition (as a rule, the relative decrease from the control value, in per cent) under setting [1] is “inactive”. The same measure, in the same setting: for `CCN(CC)CCNC(=O)C1c2ccccc2C(=O)N(C)C1c1cn(C)c2ccccc12` (stereo not drawn) the value was “inactive”; for `COc1ccccc1CNCc1cccs1`, “inactive”; for `COC(=O)c1cc(C(=O)CSc2nc(C)cc(C)n2)ccc1O`, “inactive”. On to `CCOC(=O)Cc1csc(NC(=O)CN(C)S(=O)(=O)c2ccc3c(c2)CCC(=O)N3)n1`, for which, under setting [1], the inhibition was 0% [measured here: pilot screen trials, stronger effect = higher value] and the result was inactive. On to `COc1ccc(OC)c(CNC(=O)CCc2nc(-c3cccs3)no2)c1`, for which, under setting [1], the inhibition result is “inactive”. With `Cc1nnc(SCCCn2c(N3CCCCC3)nc3c2c(=O)[nH]c(=O)n3C)s1`, under setting [1], the inhibition is 1% [measured here: pilot screen trials, stronger effect = higher value] and the outcome was inactive. On to `Cc1ccc(C(=O)OCC(=O)NCc2ccc3c(c2)OCO3)s1`, for which, under setting [1], the inhibition was 14% (inactive).

As to `CCCn1cc(SCC(N)=O)c2ccccc21`, under setting [1], the inhibition was 0% [measured here: pilot screen trials, stronger effect = higher value] and the outcome was inactive. For `C=CCn1c(=O)c2ccccc2n2c(SCC(=O)N3CCCc4ccccc43)nnc12`, the inhibition result under setting [1] was “inactive”. `CCCn1c(=O)c2ccccc2n2c(SCC(=O)/C(C#N)=C(\C)N)nnc12`: under setting [1], the inhibition was 34% (active). Same read-out and setting: under `COC(=O)c1ccccc1NC(=O)CN(Cc1ccccc1)S(C)(=O)=O` stands 5% (inactive); under `CC(=O)c1ccc(N2C(=NC(=O)C(C)C)SC3CS(=O)(=O)CC32)cc1` (stereo not drawn), 14% (inactive); under `CCOCCN(C=O)c1cccc(OC)c1`, “inactive”. On to `COc1ccc(-c2ccnc(SCC(=O)N3CCOCC3)n2)cc1`, for which the inhibition entry under setting [1] is “inactive”. On to `COc1cc(NS(=O)(=O)c2ccc(NC(C)=O)cc2)cc(OC)c1`, for which the inhibition entry under setting [1] was “inactive”. Take `CCC(=O)Nc1sc(C(=O)N2CCCCC2)c(C)c1C#N`: the inhibition result under setting [1] is “inactive”. The same measure, in the same setting: for `O=C(CNC(=O)c1ccco1)OCC(=O)c1ccccc1` the value was 14% (inactive). Still for that read-out and setting: under `Cc1ccc2nc(NC(=O)C3CCN(S(=O)(=O)c4ccc5c(c4)oc(=O)n5C)CC3)sc2c1` stands “inactive”. On the same count and under the same terms, under `CCS(=O)(=O)n1nc(-c2ccc(OC)cc2)nc1SC` stands “inactive”; under `Cc1ccccc1C(=O)Nc1cccc(-c2nnc(SCC(=O)O)n2C)c1`, 3% (inactive).

For the compound `Cn1c(SCC(=O)N2CCOCC2)nnc1-c1ccc(NC(=O)c2ccccc2F)cc1`, the inhibition under setting [1] was 100% (active). On the same count and under the same terms, for `Cn1c(SCC(=O)Nc2cccc(O)c2)nnc1-c1ccc(S(=O)(=O)N2CCOCC2)cc1` the value was “inactive”. `O=C1OC(NC(=O)c2ccccc2)C(N2CCOCC2)=C1Cl` (stereo not drawn): the inhibition under setting [1] was 9% (inactive). The same measure, in the same setting: under `CCOc1ccc(-n2c(SC(C)C(=O)OC)nc3c(c2=O)SCC3)cc1` (stereo not drawn) stands 1% (inactive); under `O=C(NCc1ccccn1)c1cnc2sccn2c1=O`, 27% (inactive). Turning to `CC(C)Cc1cc(C(=O)Nc2cc(Br)ccc2O)no1`, the inhibition entry under setting [1] was “inactive”.

With `CCCC(C)n1[nH]c(=O)c2c(C)cc(C)nc21` (stereo not drawn), the inhibition result under setting [1] is “inactive”. `Cc1nnc(SCC(=O)N(C(C)C)C(C)C)nc1C`: the inhibition was 4% (inactive) (stronger effect = higher value) and 0% under setting [2]. In the case of `CC(C)(C)c1ccc(NC(=O)NCc2ccco2)cc1`, the inhibition result under setting [1] is “inactive”. Same read-out and setting: for `CCCn1c(SCC(=O)c2ccc3c(c2)OCCO3)nnc1C(C)C` the value was 4% (inactive); for `CS(=O)(=O)N1CCN(C(=O)Cc2ccccc2)CC1`, “inactive”; for `CC1(C)Cc2cccc(OCC(=O)Nc3nccs3)c2O1`, “inactive”. Consider `CCOC(=O)C1CCCN(C(=O)c2sc3nc(C)nc(N4CCOCC4)c3c2C)C1` (stereo not drawn), for which, under setting [1], the inhibition result is “inactive”. Consider `O=C(CN1CCN(c2ccccn2)CC1)NCc1cccs1`, for which the inhibition entry under setting [1] was “inactive”. `CC(C)COC(=O)C1C2C=CC3(CN(C(C)c4ccc(Br)cc4)C(=O)C13)O2` (stereo not drawn): the inhibition was 22% (inactive) (stronger effect = higher value) and 0% under setting [2]. Take `CCOC(=O)N1CCC(O)(c2cc(C)c(C)cc2C)CC1`: under setting [1], the inhibition is 0.5% [measured here: pilot screen trials, stronger effect = higher value] and the result was inactive. For `O=C(C1=C(O)C(=O)N(c2ncccn2)C1c1cccs1)c1ccco1` (stereo not drawn), the inhibition under setting [1] is 1% (inactive). Same read-out and setting: for `Cc1[nH]c2ccc(S(N)(=O)=O)cc2c1C` the value was “inactive”; for `CCN(CC)c1ccc(C(=O)OCC(=O)c2ccco2)cc1`, “inactive”; for `Cc1ccc(S(=O)(=O)N2CC(=O)Nc3ccccc32)cc1C`, “inactive”. In the case of `Cc1nc(NC(=O)C23CCC(C)(C(=O)O2)C3(C)C)sc1C` (stereo not drawn), the inhibition is 6% (inactive) (stronger effect = higher value) and 2% under setting [2]. As for `Cc1noc(C)c1C(=O)OCC(=O)/C=C1\N(C)c2ccccc2C1(C)C`, the inhibition entry under setting [1] was “inactive”.

Take `CCOC(=O)CN1CC23C=CC(O2)C(C(=O)Nc2ccc(F)cc2)C3C1=O` (stereo not drawn): the inhibition entry under setting [1] was “inactive”. On the same count and under the same terms, for `CCOCCOC(=O)C1=C(C)N(C)C(=O)NC1c1ccccc1F` (stereo not drawn) the value was “inactive”; for `Cc1c(C(=O)N2CC(C)OC(C)C2)sc2nc(-c3ccccc3)cn12` (stereo not drawn), “inactive”.

Regarding `Cc1c(C(=O)NCC2CCCO2)sc2nc(-c3ccccc3)cn12` (stereo not drawn), the inhibition under setting [1] was 35% (active). Same read-out and setting: under `Cc1c(C(=O)NCCN2CCOCC2)sc2nc(-c3ccc(F)cc3)cn12` stands 9% (inactive). Same read-out and setting: under `C=CCn1c(C2CC(=O)N(c3ccc(C)cc3)C2)nc2ccccc21` (stereo not drawn) stands “inactive”; under `O=C(CSc1nc2cc3c(cc2c(=O)n1CCC1=CCCCC1)OCO3)NCc1ccco1`, “inactive”; under `CCNS(=O)(=O)c1ccc(NC(=O)Nc2cccc(C(F)(F)F)c2)cc1`, “inactive”.

For the compound `CCCCOc1ccc(C(C)(O)CCN2CCOCC2)cc1` (stereo not drawn), the inhibition entry under setting [1] was “inactive”. Same read-out and setting: under `CC1(C)Oc2ccc(C(=O)N3CCOCC3)cc2N(CC(=O)Nc2ccccc2)C1=O` stands “inactive”; under `CCCCNc1nc2ccccc2nc1NS(=O)(=O)c1cccs1`, 2% (inactive); under `Cc1ccc(CN2C(=O)CCC2C(=O)NCCCN2CCCCC2C)cc1` (stereo not drawn), “inactive”.

Take `Cn1c(SCc2nc3ccccc3s2)nnc1-c1ccc2c(c1)OCO2`: the inhibition result under setting [1] was “inactive”. On the same count and under the same terms, under `Cc1cccc(N2CCN(C(=O)C3CCN(S(=O)(=O)c4cnc[nH]4)CC3)CC2)c1C` stands “inactive”; under `CCCCCCOC(=O)NCC(O)c1ccccc1` (stereo not drawn), “inactive”; under `Cc1nc(NCc2ccccc2)c(C(N)=O)c2c1COC(C)(C)C2`, 24% (inactive). Still for that read-out and setting: under `Cc1nc(NCCN)c(C#N)c2c1COC(C)(C)C2` stands 32% (active). Still for that read-out and setting: under `Cc1cc(C)c(S(=O)(=O)NCCCN2CCOCC2)cc1Br` stands “inactive”; under `Cn1c(=O)c(=O)n(C)c2cc(S(=O)(=O)NCCc3ccccc3)ccc21`, “inactive”. On to `Cc1ccc(S(=O)(=O)NCCN2CCOCC2)cc1C`, for which the inhibition runs as follows: (stronger effect = higher value) 80% (active); under setting [2], 0%. With `COCCNC(=O)CN1C(=O)CSc2ncccc21`, under setting [1], the inhibition was 0% [measured here: pilot screen trials, stronger effect = higher value] and the compound was classed as inactive. `c1ccc(CCc2nc(-c3ccncc3)no2)cc1`: the inhibition result under setting [1] was “inactive”. Same read-out and setting: under `Cc1ccccc1CN1CCN(CC(=O)NCc2ccccn2)C1=O` stands “inactive”.

`COc1ccc2c(c1)C(C)=CC(C)(C)N2C(=O)CNCc1ccc2c(c1)OCO2`: under setting [1], the inhibition was 7% (inactive).

Turning to `CC(C)c1nc2oc3c(N4CCN(C)CC4)ncnc3c2c2c1CCC2`, the inhibition entry under setting [1] is “inactive”. On the same count and under the same terms, under `Cc1cccc(C)c1NC(=O)CCCSc1nnc(-c2ccco2)n1-c1ccccc1` stands “inactive”.

On to `NC(=O)c1ccsc1NC(=O)c1ccco1`, for which the inhibition under setting [1] was 9% (inactive).

Turning to `Cc1cc(C)c(C#N)c(SCS(=O)c2ccc(C(C)(C)C)cc2)n1` (stereo not drawn), under setting [1], the inhibition result was “inactive”. Same read-out and setting: under `O=C(CCS(=O)(=O)c1cccc2nonc12)NCCc1ccccc1Cl` stands “inactive”; under `CCCN1C(=O)C(NC(C)=O)c2cc(OC)ccc21` (stereo not drawn), 40% (active); under `COCCCN1C(=O)c2ccc(C(=O)Nc3ccc(OC)cc3OC)cc2C1=O`, “inactive”. On to `CCC1=C(C(=O)OC)C(c2cc(OC)ccc2OC)C(C#N)=C(N)O1` (stereo not drawn), for which, under setting [1], the inhibition was 0% [measured here: pilot screen trials, stronger effect = higher value] and the result was inactive.

Take `CCC(=O)c1ccc(OCC(O)CN2C(=O)NC(C)(C)C2=O)cc1` (stereo not drawn): the inhibition result under setting [1] was “inactive”. For `CC1(C)CC(=O)C=C(NCc2ccncc2)C1`, under setting [1], the inhibition was 2.5% [measured here: pilot screen trials, stronger effect = higher value] and the call was inactive. With `CCCC(=O)N=c1sc2cccc(F)c2n1C`, the inhibition result under setting [1] was “inactive”. With `Cn1c(=NC(=O)C2CC2)sc2cc(F)cc(F)c21`, the inhibition entry under setting [1] is “inactive”. The same measure, in the same setting: under `Cn1c(=NC(=O)c2ccco2)sc2cccc(F)c21` stands 37% (active); under `c1ccc(-n2ncc3c2ncn2c(C4CCCCC4)nnc32)cc1`, “inactive”; under `CC(=O)Nn1cc2c(=O)n(C)c(=O)n(C)c2c1`, “inactive”. The same measure, in the same setting: under `COc1cc(C(=O)N(Cc2ccc(N(C)C)cc2)C2CCS(=O)(=O)C2)cc(OC)c1OC` (stereo not drawn) stands “inactive”.

Take `COc1ccc(OCC(=O)N2CCOCC2)cc1`: under setting [1], the inhibition result was “inactive”. Turning to `CCCCOC(=O)Nc1nccs1`, the inhibition was 1% (inactive) (stronger effect = higher value) and 4.5% under setting [2]. Take `CN(C)CCNC(CC(=O)Nc1ccc(Cl)c(Cl)c1)C(=O)O` (stereo not drawn): the inhibition entry under setting [1] is “inactive”. With `COc1cc(Cl)cc(C2NC(=O)NC(C)=C2C(=O)NCc2ccccc2)c1O` (stereo not drawn), the inhibition under setting [1] was 12% (inactive). Same read-out and setting: for `CCOc1ccc(C2C(C(=O)NC)=C(C)Nc3nc4ccccc4n32)cc1OC` (stereo not drawn) the value was “inactive”; for `Cc1onc(-c2ccccc2)c1C(=O)Nc1ccccc1C#N`, 5% (inactive); for `CC(=O)N1CCc2cc(S(=O)(=O)Nc3ccccc3N3CCN(C)CC3)ccc21`, 1% (inactive). The same measure, in the same setting: under `CC(c1cccnc1)N(CCN(C)C)C(=O)Nc1ccc(Cl)c(Cl)c1` (stereo not drawn) stands “inactive”; under `COc1ccc(C(CNC(=O)c2cccnc2SC)N2CCOCC2)cc1` (stereo not drawn), “inactive”; under `COc1cc(C2C(C(=O)Nc3ccccc3OC)=C(C)Nc3ncnn32)ccc1O` (stereo not drawn), “inactive”.

Turning to `Cc1cc(NC(=O)CSc2nnc(-c3ccc(Cl)s3)o2)no1`, under setting [1], the inhibition entry was “inactive”.

As for `COc1ccc(OCCCC(=O)Nc2nnc(C3CCCO3)s2)cc1` (stereo not drawn), the inhibition entry under setting [1] is “inactive”. Still for that read-out and setting: under `O=C(Nc1ccccc1N1CCN(C(=O)c2ccccc2)CC1)c1ccc2c(c1)OCO2` stands “inactive”; under `Cc1ccc(C)c(S(=O)(=O)N2CC(=O)Nc3ccccc32)c1`, “inactive”; under `COc1ccc(S(=O)(=O)N2CCOCC2)cc1C(=O)Nc1nc2ccccc2s1`, 6% (inactive). On the same count and under the same terms, under `N#Cc1cccc(NC(=O)CCC2CCCC2)c1` stands “inactive”. Turning to `CCCCn1nc(C(=O)N2CCc3ccccc32)c2ccccc2c1=O`, the inhibition was 4% (inactive) (stronger effect = higher value) and 2% under setting [2].
